The results in this text go back to PubChem BioAssay (Tox21).

Assay [1] deals with Progesterone receptor (Homo sapiens) (UniProt P06401). In words: qHTS assay to identify small molecule antagonists of the progesterone receptor (PR) signaling pathway (AID 1346795; active = well fitted inhibition curve with a large enough effect in the signal ratio in the repeat runs, not every such curve was filed as active; the % refers to the signal ratio; note: potency is the fitted concentration of half-maximal effect). The method, boiled down:
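Fluorescence intensity measured 2 hr after adding beta-lactamase FRET substrate to PR-UAS-bla HEK293T cells that had been co-treated 16 hr with compound and 1 nM R5020 (final concentration) in 2% charcoal-stripped FBS.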
In general terms: In qHTS, concentration-response curves come from the screen itself.

The nature of assay [2]: qHTS assay to identify small molecule antagonists of the progesterone receptor (PR) signaling pathway - cell viability counter screen (AID 1346798). Note: nearly all actives have a fitted effect of over 50% in size. Note: potency is the fitted concentration of half-maximal effect. The method, boiled down:
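CellTiter-Glo luminescence; PR-UAS-bla HEK293T, 3,000 cells/well; compound + R5020, 16 hr, 37C/5% CO2; 30 min RT before read.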

Assay [3] is described as follows: qHTS assay to identify small molecule agonists of the progesterone receptor (PR) signaling pathway - cell viability counter screen (AID 1346799; calls by dose curve; note: nearly all actives have a fitted effect of over 45% in size; note: potency is the fitted concentration of half-maximal effect). The method, boiled down: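 In parallel with the beta-lactamase readout, cytotoxicity toward PR-UAS-bla HEK293T cells was measured by CellTiter-Glo luminescence following 16 hr compound incubation in 2% charcoal-stripped FBS medium.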

Assay [4] in a line: qHTS assay to identify small molecule antagonists of the TGF-beta/Smad signaling pathway - cell viability counter screen (AID 1346824). Note: nearly all actives have a fitted effect of over 50% in size. The gist of the method: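 SBE-bla HEK 293T cells, incubated overnight, then compound plus 0.25 ng/mL TGF-beta1 (stock added) for 5 hr at 37 C. Viability was read in the same wells by CellTiter-Glo luminescence after 30 min at room temperature.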

Assay [5] is described as follows: qHTS assay to identify small molecule agonists of the TGF-beta/Smad signaling pathway - cell viability counter screen (AID 1346829). Note: top concentration of the series differs between compounds; nearly all actives have a fitted effect of over 45% in size. The gist of the method: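 Here the cytotoxicity of library compounds is measured in SBE-bla HEK 293T cells treated for 5 hr, using CellTiter-Glo added to wells already read for the beta-lactamase reporter.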
A short description of assay [6]: qHTS assay to identify small molecule agonists of the TGF-beta/Smad signaling pathway (AID 1346859; active = well fitted activation curve with a large enough effect in the signal ratio in the repeat runs, not every such curve was filed as active; the % refers to the signal ratio; note: series mostly up to about 77 µM). The gist of the method: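 After overnight seeding, SBE-bla HEK 293T cells are dosed with compounds in DMSO and kept 5 hr at 37 C, 5% CO2. LiveBLAzer-type FRET substrate is then applied for 2 hr at room temperature.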
Assay [7] has as its target Thyrotropin-releasing hormone receptor (Homo sapiens) (UniProt P34981). In words: qHTS assay to identify small molecule agonists of the thyrotropin-releasing hormone receptor (TRHR) signaling pathway (AID 1346891; calls by dose curve; note: series mostly up to about 58 µM). The method, boiled down: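 Compounds were tested as agonists at 15 concentrations, in triplicate, on TRHR-Hek293 cells; calcium-sensitive dye fluorescence was recorded for 3 min following addition.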

Assay [8] can be described thus: Human pregnane X receptor (PXR) small molecule agonists, qHTS cell viability counter screen (AID 1346977). Note: nearly all actives have a fitted effect of over 50% in size. The method, boiled down: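 Viability counter screen: CellTiter-Fluor signal in PXR-Luc HepG2 cells, 24hr compound exposure, 37C, 5% CO2.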
A short description of assay [9]: Caspase-3/7 induction in CHO-K1 cells by small molecules, qHTS cell viability counter screen (AID 1346979). Note: nearly all actives have a fitted effect of over 35% in size. Note: potency is the fitted concentration of half-maximal effect. The method, boiled down:
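Viability readout by fluorescence (CellTiter-Fluor) on wild-type CHO-K1 cells exposed for 16hr at 37C and 5% CO2 to compounds delivered in DMSO; reagent incubated 1hr before reading.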

Assay [10] is described as follows: Caspase-3/7 induction in CHO-K1 cells by small molecules, qHTS assay (AID 1346980). Note: nearly all actives have a fitted effect of over 15% in size. The gist of the method: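 Wild-type CHO-K1 cells exposed to compounds for 17hr at 37 C, 5% CO2. Caspase-3/7 activity then measured by Caspase-Glo 3/7 luminescence after 30min at room temperature.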
A short description of assay [11]: Caspase-3/7 induction in HepG2 cells by small molecules, qHTS cell viability counter screen (AID 1346981). Note: nearly all actives have a fitted effect of over 30% in size. Note: potency is the fitted concentration of half-maximal effect. The method, boiled down: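 Wild-type HepG2 cells (2,000/well) were allowed to settle for 5 hr at 37 C, 5% CO2, then dosed with compounds in DMSO by pin transfer. After 16 hr at 37 C, CellTiter-Fluor was added and fluorescence read 1 hr later.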
Assay [12] deals with Nuclear receptor subfamily 1 group I member 2 (Homo sapiens) (UniProt O75469). The assay is described as follows: Human pregnane X receptor (PXR) small molecule agonists, qHTS assay (AID 1346982). Note: nearly all actives have a fitted effect of over 35% in size. Note: potency is the fitted concentration of half-maximal effect. The gist of the method:
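PXR-Luc HepG2 cells (CYP3A4 promoter-driven luciferase) were seeded in medium with 5% charcoal-stripped FBS, left 5 hr at 37 C, then exposed to compounds in DMSO for 24 hr. Luminescence was read after ONE-Glo addition.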

For assay [13] the target is unchanged. The assay is described as follows: CYP3A4 induction through human pregnane X receptor (PXR) by small molecules, qHTS assay (AID 1346984). Note: nearly all actives have a fitted effect of over 40% in size. The method, boiled down: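 DPX-2 cells (HepG2 co-transfected with PXR and CYP3A4 promoter-luciferase) treated with compounds 24 h at 37C; luciferin-IPA CYP3A4 substrate 3uM final added for 3 h, then One-Glo; luminescence read. qHTS format.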

For assay [14], the target named is Cytochrome P450 2D6 (Homo sapiens) (UniProt P10635). In words: Cytochrome P450 Family 2 Subfamily D Member 6 (CYP2D6) small molecule antagonists: luciferase reporter qHTS assay (AID 1671196). Note: nearly all actives have a fitted effect of over 50% in size. Note: potency is the fitted concentration of half-maximal effect. The gist of the method:
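CYP2D6 enzyme–substrate mix was held with compound for 10 min at room temperature, then NADPH regeneration solution was added and the reaction ran 1 h at room temperature. Luciferin product was detected by luminescence after 20 min with detection reagent.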

The target in assay [15] is Cytochrome P450 2C19 (Homo sapiens) (UniProt P33261). The assay is described as follows: Cytochrome P450 Family 2 Subfamily C Member 19 (CYP2C19) small molecule antagonists: luciferase reporter qHTS assay (AID 1671197). Note: nearly all actives have a fitted effect of over 65% in size. Note: potency is the fitted concentration of half-maximal effect. The gist of the method:
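Light output is proportional to CYP2C19 activity: proluciferin substrate is converted to luciferin, then detected by a luciferin detection reagent that also stops the 1 h, 37C NADPH-driven reaction. Ketoconazole serves as positive control.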
(In general: In a reporter assay the amount or activity of a reporter protein is the signal.)

The target of assay [16] is Cytochrome P450 2C9 (Homo sapiens) (UniProt P11712). In words: Cytochrome P450 Family 2 Subfamily C Member 9 (CYP2C9) small molecule antagonists: luciferase reporter qHTS assay (AID 1671198). Note: nearly all actives have a fitted effect of over 50% in size. Note: potency is the fitted concentration of half-maximal effect. The gist of the method:
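P450-Glo proluciferin substrate with CYP2C9 enzyme; 10 min RT preincubation, then NADPH regeneration 1 h at 37C; luciferin detection reagent 20 min RT, luminescence in relative luminescence units.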

The target in assay [17] is Thyrotropin-releasing hormone receptor (Homo sapiens) (UniProt P34981). The assay is described as follows: qHTS assay to identify small molecule antagonists of the thyrotropin-releasing hormone receptor (TRHR) signaling pathway (AID 1346877; active = well fitted inhibition curve with a large enough effect in the repeat runs, not every such curve was filed as active; note: series mostly up to about 51 µM). The method, boiled down:
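TRHR-expressing HEK293 cells were seeded, cultured 18 h at 37 °C, then loaded with calcium dye for 2 h. Compounds were pre-incubated 5 min at room temperature before 1 nM TRH (final) was added, and kinetic fluorescence was recorded for 3 min.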

Assay [18] has as its target Nuclear receptor subfamily 1 group I member 2 (Homo sapiens) (UniProt O75469). In words: Human pregnane X receptor (PXR) activation by small molecules, qHTS assay (AID 1346985). Note: nearly all actives have a fitted effect of over 40% in size. The gist of the method: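 DPX-2 cells (HepG2 co-transfected with a PXR response element and a CYP3A4-promoter luciferase construct) were seeded at 2,000 per well, rested 5 hr at 37C, then exposed to DMSO-dissolved compounds for 24 hr. Activation was read as luciferase luminescence.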

Assay [19] can be described thus: Caspase-3/7 induction in HepG2 cells by small molecules, qHTS assay (AID 1346978). Note: nearly all actives have a fitted effect of over 15% in size. The method, boiled down:
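Wild-type HepG2 cells, 2,000/well, settled 5 hr at 37 C and 5% CO2, then compound-treated for 17 hr; caspase-3/7 activity read by luminescent Caspase-Glo 3/7 after 30 min at room temperature.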

“And” between values parts separate entries of the source, which are not always exact repeats. Equal values may be shown once. Inconclusive results are not listed. Some compounds were tested as several samples or in several runs, with calls that do not always agree. The source made the active and inactive calls. Unless noted, calls come from the whole dose curve; as a rule, active = well fitted curve in the direction sought with a large enough effect in the repeat runs; inconclusive = weak or mixed curves; inactive = no such curve, though single readings can be large; an effect the other way counts as inactive or inconclusive.

Chain of Thyrotropin-releasing hormone receptor (Homo sapiens) (P34981 whole entry, looked up): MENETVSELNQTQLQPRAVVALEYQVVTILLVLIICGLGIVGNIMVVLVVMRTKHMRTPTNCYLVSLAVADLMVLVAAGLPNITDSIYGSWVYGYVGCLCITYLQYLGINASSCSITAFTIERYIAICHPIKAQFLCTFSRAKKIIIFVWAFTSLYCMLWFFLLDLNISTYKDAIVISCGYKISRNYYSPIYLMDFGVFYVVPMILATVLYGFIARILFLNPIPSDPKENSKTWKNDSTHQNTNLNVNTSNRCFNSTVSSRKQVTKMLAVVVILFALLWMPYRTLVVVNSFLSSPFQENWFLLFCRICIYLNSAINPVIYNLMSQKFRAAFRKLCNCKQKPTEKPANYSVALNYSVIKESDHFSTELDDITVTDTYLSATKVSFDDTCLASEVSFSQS
Chain of Cytochrome P450 2C9 (Homo sapiens) (P11712 whole entry, looked up): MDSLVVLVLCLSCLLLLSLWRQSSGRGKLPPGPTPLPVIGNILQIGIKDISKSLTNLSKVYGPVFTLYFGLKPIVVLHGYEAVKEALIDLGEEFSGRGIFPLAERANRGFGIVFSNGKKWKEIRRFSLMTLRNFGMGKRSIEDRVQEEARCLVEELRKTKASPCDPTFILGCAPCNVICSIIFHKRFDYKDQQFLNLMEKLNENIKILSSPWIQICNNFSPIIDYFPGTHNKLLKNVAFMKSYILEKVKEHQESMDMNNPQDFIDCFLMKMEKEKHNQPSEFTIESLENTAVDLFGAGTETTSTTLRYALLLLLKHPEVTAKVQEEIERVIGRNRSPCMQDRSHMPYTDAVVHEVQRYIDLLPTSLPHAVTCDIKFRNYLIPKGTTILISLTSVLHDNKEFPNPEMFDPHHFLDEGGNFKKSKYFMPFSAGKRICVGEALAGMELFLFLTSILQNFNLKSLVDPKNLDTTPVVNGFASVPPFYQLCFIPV
Chain of Progesterone receptor (Homo sapiens) (P06401 whole entry, looked up): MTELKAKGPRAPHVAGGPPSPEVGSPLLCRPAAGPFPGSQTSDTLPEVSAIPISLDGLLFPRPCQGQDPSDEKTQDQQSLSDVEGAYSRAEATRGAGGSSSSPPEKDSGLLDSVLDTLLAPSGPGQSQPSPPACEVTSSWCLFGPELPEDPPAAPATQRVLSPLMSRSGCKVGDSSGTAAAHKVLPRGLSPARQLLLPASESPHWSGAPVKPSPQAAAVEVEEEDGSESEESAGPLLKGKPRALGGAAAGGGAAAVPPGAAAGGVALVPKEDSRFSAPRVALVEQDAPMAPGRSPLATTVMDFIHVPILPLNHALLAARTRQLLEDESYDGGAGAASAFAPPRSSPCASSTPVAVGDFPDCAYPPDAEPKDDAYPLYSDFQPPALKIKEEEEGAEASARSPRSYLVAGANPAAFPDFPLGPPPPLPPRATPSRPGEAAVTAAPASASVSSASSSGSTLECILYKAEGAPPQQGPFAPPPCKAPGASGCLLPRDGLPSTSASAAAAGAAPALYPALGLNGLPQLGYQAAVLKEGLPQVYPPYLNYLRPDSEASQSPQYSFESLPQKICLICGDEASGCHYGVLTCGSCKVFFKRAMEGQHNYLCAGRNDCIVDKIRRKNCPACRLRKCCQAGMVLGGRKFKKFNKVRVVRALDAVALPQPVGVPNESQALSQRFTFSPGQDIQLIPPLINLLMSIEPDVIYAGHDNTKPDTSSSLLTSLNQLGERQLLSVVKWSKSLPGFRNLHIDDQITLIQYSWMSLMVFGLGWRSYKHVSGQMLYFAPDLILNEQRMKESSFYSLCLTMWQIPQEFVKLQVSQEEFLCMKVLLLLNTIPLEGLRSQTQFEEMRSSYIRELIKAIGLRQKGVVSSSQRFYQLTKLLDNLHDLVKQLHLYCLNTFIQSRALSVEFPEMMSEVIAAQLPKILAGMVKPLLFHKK
Chain of Cytochrome P450 2C19 (Homo sapiens) (P33261 whole entry, looked up): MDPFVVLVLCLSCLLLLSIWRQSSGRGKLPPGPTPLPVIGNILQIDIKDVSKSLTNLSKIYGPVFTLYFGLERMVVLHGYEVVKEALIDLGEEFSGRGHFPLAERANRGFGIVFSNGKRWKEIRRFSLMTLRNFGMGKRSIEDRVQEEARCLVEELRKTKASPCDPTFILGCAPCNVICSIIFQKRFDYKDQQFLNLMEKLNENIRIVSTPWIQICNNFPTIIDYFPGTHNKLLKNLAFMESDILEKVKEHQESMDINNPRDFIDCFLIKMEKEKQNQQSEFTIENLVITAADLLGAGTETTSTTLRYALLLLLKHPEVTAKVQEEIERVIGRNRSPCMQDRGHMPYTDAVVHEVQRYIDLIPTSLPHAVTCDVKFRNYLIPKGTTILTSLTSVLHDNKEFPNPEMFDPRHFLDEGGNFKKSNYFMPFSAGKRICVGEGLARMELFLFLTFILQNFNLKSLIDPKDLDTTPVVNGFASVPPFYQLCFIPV
Chain of Cytochrome P450 2D6 (Homo sapiens) (P10635 whole entry, looked up): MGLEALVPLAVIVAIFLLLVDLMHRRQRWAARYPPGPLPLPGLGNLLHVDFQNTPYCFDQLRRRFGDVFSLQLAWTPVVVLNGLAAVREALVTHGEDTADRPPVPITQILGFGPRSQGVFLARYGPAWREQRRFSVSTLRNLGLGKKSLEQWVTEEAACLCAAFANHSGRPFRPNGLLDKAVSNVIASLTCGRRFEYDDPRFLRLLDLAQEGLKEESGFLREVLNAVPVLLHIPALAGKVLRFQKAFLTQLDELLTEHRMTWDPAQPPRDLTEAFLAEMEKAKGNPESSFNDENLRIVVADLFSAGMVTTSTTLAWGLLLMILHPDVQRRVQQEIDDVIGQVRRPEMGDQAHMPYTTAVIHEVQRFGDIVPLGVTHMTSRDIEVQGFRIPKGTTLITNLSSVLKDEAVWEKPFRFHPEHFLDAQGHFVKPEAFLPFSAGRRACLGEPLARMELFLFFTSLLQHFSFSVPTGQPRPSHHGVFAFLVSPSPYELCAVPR
Chain of Nuclear receptor subfamily 1 group I member 2 (Homo sapiens) (O75469 whole entry, looked up): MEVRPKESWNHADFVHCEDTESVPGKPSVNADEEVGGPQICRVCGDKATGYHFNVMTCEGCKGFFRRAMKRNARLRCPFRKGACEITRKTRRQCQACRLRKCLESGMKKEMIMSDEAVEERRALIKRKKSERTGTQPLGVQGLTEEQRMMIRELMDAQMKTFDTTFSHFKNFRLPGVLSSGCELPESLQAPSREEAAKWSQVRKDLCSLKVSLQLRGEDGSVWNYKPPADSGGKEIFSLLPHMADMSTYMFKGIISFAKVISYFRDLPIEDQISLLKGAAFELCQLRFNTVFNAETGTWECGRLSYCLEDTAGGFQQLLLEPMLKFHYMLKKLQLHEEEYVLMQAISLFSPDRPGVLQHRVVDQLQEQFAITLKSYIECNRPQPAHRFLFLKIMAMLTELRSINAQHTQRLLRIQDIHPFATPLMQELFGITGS

With `C/C=C/C(=O)N(CC)c1ccccc1C`, the Potency entry in assay [1], in assay [2], in [3], in assay [4], in assay [5] and in assay [7] was “inactive” in each case. The Potency entry in assay [8], in assay [9], in assay [10], in [11], in assay [12] and in [13] was “inactive” in each case. For the same compound, in assay [14], the Potency entry was “inactive”. Also, the outcome in assay [6] was inactive. Further, the Potency is 44.8 µM (active) and 17.4 µM (active) in assay [15]; 39.9 µM (active) in [16].
For `CCCCCCCC/C=C\CCCCCCCC(=O)O`, the Potency result in assay [2], in [3], in assay [4], in [5], in [17] and in assay [7] was “inactive” in each case. Further, the Potency result in assay [8], in assay [9], in [10], in assay [11], in assay [13] and in assay [18] was “inactive” in each case. Further, the Potency entry in assay [14] and in assay [16] was “inactive” in each case. Besides, in assay [6], the compound was called inactive. For the same compound, the Potency in assay [15] was 71.4 µM (active) and inactive.
Regarding `Cc1ccc([N+](=O)[O-])c(C)c1`, the Potency result in assay [1], in [4], in assay [5], in [17], in assay [7] and in assay [8] was “inactive” each time. Moreover, the Potency result in assay [19], in assay [9], in assay [11], in assay [14] and in [16] was “inactive” in each case. The Potency in assay [3] is 19.3 µM (active) and inactive; in assay [15], 8.94 µM (active) and inactive. In addition, in assay [6], the compound was classed as inactive.
`CC1(C)NC(=O)N(c2ccc([N+](=O)[O-])c(C(F)(F)F)c2)C1=O`: the Potency in [1] is 17.2 µM (active) and 11.9 µM (active); in assay [15], 2.52 µM (active) and 1.38 µM (active); in assay [16], 10 µM (active) and 7.76 µM (active). For the same compound, the Potency result in [2], in assay [4], in assay [5], in assay [17], in assay [7] and in [8] was “inactive” throughout. Further, the Potency entry in assay [19], in assay [10], in assay [11] and in [14] was “inactive” in each case. Moreover, the result in assay [6] was inactive.
In the case of `C=C[C@@]1(C)CC(=O)[C@]2(O)[C@@]3(C)[C@@H](O)CCC(C)(C)[C@@H]3[C@H](O)[C@H](OC(C)=O)[C@@]2(C)O1`, the Potency in assay [2] was 24.3 µM (active) and 15 µM (active); in assay [3] it was 12.2 µM (active) and 16.8 µM (active); in [9], 68.6 µM (active); in assay [14], 63.3 µM (active) and inactive; in [15], 39.9 µM (active). The Potency entry in assay [4], in [5], in [8], in assay [19], in [10] and in [11] was “inactive” throughout. Moreover, in assay [6], the call was inactive.
Consider `Oc1ccc(C(c2ccc(O)cc2)C(Cl)(Cl)Cl)cc1`, for which the Potency in [1] is 12.1 µM (active); in assay [9] it was 54.5 µM (active); in assay [12], “inactive and 61.1 µM (active)”; in assay [15] it was 17.8 µM (active) and 20 µM (active); in assay [16], 22.4 µM (active) and 12.6 µM (active). Also, the Potency entry in [3], in assay [4], in assay [5], in assay [17], in assay [7] and in [8] was “inactive” in each case. The Potency entry in [19], in assay [10] and in assay [14] was “inactive” in each case. Also, the call in assay [6] was inactive.
As for `CC/C=C\C/C=C\C/C=C\CCCCCCCC(=O)O`, the Potency entry in assay [2], in assay [4], in assay [5], in assay [17], in assay [7] and in assay [8] was “inactive” throughout. The Potency entry in [11], in [13] and in [18] was “inactive” in each case. Further, in assay [6], the compound was called inactive. Besides, the Potency result is “inactive and 61.1 µM (active)” in assay [9]; 19.8 µM (active) in [14]; 31.4 µM (active) in assay [15]; 35.3 µM (active) and 39.9 µM (active) in assay [16].
Regarding `COc1cc([C@H]2Oc3cc([C@H]4Oc5cc(O)cc(O)c5C(=O)[C@@H]4O)ccc3O[C@@H]2CO)ccc1O`, the Potency result in assay [2], in assay [3], in assay [4], in assay [5], in assay [17] and in assay [7] was “inactive” throughout. Also, the Potency entry in assay [8], in [19], in [10], in [13], in assay [18] and in assay [15] was “inactive” throughout. The Potency was 60.9 µM (active) and inactive in assay [9]; 60.9 µM (active) and inactive in assay [11]; 60.9 µM (active) and inactive in [12]; 10 µM (active) and 8.71 µM (active) in assay [16].
